VACV mCherry inh: inhibitors of vaccinia virus infection (mCherry reporter signal) | AID 720579 | actives 0.63% (n = 310,000) | Vaccinia virus mCherry reporter infection, fluorescence | Potency, µM (doses to about 36.5 µM), inactives show top-dose activity change, negative = inhibition, hits mostly inhibitors; calls by dose curve; tested in A549 cells; also: nearly all actives have a fitted effect of over 35% in size
FMDV antiviral: blocks foot and mouth disease virus | FMDV antiviral cell-based qHTS | actives 1.2% (n = 410,000) | Potency, µM (top dose mostly 57.9 µM), inactives show at the top dose activity change, negative = inhibition, actives largely listed as inhibitors; calls by dose curve; tested in HEK293T cells; also: read-out not given here; nearly all actives have a fitted effect of over 45% in size
VACV Venus inh: vaccinia inhibition (Venus reporter). Vaccinia virus Venus reporter expression, fluorescence. Potency, µM (titrated, usually from 36.5 µM), for the others: at the highest dose activity change, negative = inhibition, usual class: inhibitors. actives 0.46% (n = 330,000). AID 720580; calls by dose curve; tested in A549 cells; also: nearly all actives have a fitted effect of over 30% in size
Giardia FBPA inh: blocks Giardia fructose-bisphosphate aldolase activity | A8B2U2 | purified Giardia FBPA | Potency, µM (titrated, usually from 59.6 µM), without a hit: top-dose activity, negative = inhibition, hits mostly inhibitors | actives 0.71% (n = 290,000) | AID 2451; active = well fitted inhibition curve with a large enough effect; inconclusive = small, poorly fitted or top-dose-only effect, or effect the other way; also: nearly all actives have a fitted effect of over 55% in size
Target sequence (A8B2U2 whole entry, looked up): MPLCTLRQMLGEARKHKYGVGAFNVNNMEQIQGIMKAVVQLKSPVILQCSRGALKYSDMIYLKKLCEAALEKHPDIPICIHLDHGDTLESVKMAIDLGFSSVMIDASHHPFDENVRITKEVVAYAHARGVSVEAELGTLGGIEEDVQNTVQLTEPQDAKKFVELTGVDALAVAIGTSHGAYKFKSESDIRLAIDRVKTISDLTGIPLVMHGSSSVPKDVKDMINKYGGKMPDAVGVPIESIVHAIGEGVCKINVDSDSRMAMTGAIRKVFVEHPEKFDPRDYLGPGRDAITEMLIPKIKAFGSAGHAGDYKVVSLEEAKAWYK
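Giardia FBPA (40 nM reagent) was preincubated 10 min at RT with compound (up to 57.5 uM final), then substrate plus GAPDH/TPI/NAD/arsenate coupling system with diaphorase/resazurin was added; resorufin fluorescence (525/598 nm) was read after 20 min.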
Starred values were filed as active, the others as inactive; i = inactive; ? = inconclusive; · = not tested or not shown; ! = not active in a repeat; [ ] = dose if it differs, or a comment. In the library only some 2.2% were active in any assay of this set; here they are far more common. % is scaled to controls: 0 for no effect and ±100 for the full control effect; potency is read from the fitted curve at half-maximal effect.

SMILES	VACV mCherry inh	FMDV antiviral	VACV Venus inh	Giardia FBPA inh
Nn1cnc2c(c1=O)C1(CCCCC1)Cc1ccccc1-2	?	?	?	0%
Cc1ccccc1NC1=NCC(c2ccc([N+](=O)[O-])cc2)S1 (stereo not drawn)	11µM*	-24%	13µM*	-2%
Cc1ccc(C)c(NC(=O)CSc2n[nH]c(-c3ccccn3)n2)c1	7.9µM*	19%	?	?
Nc1nc(N)c2c(OCc3ccc(C(F)(F)F)cc3)cccc2n1	10µM*	·	10µM*	·
Cc1cccc2nc(-c3cccnc3)c(Nc3ccc(C(C)C)cc3)n12	?	28µM*	?	·
CCOC(=O)/C(=C\c1ccccc1)C(=O)CCN1CCOCC1	i	18µM*	-7%	·
OC[C@H]1OC([S-])[C@H](O)[C@@H](O)[C@@H]1O.[Au+] (stereo partly drawn)	-15%	0%	-1%	·
O=C1CCC[C@@H]2[C@@H](Cc3ccccc3)[C@@H](Nc3ccccc3)C[C@@H]3CCN1[C@@H]32	i	·	-9%	·
CCn1ccnc1CN1CCC(n2nccc2NC(=O)c2ccccc2OC)CC1	-11%	10µM*	1%	·
CN(CCO)c1cc(Sc2nc3ccccc3s2)c2nonc2c1[N+](=O)[O-]	·	22µM*	·	-19%
C/C(CC(=O)Nc1ccc(Cl)c(C(F)(F)F)c1)=N\NC(=O)c1cccc(O)c1	-14%	-18%	-5%	-18%
CCc1nc2cc(C(=O)N(C)CC3CCCN(C)C3)cc(NC(=O)c3ccccc3OC)c2n1C (stereo not drawn)	-10%	-6%	-8%	·
CN(C(=O)Oc1ccc([N+](=O)[O-])cc1)c1ccccc1	-18%	6%	-24%	3%
Cc1ccc(Cl)cc1N1CCN(C(=O)CN2C(=O)CSc3c2c(C)nn3-c2ccccc2)CC1	-6%	-12%	-6%	·
Cc1[nH]c2ccccc2c1CC#N	-1%	1%	-14%	-18%
O=C(NCCCN1CCCCCC1)C(c1ccccc1)C1CCCCC1 (stereo not drawn)	-9%	-22%	-25%	·
CC(C)(C)C1CCc2nc(NC(=O)c3ccc([N+](=O)[O-])cc3)sc2C1 (stereo not drawn)	-16%	?	-2%	·
COc1cccc(NC(=O)CSc2nnc(NC(=O)NC3CCCCC3)s2)c1	-11%[7.34 µM]	32%	-6%[7.34 µM]	·
CCOc1cccc(CNCCO)c1OCc1ccc(Cl)cc1Cl	?	?	?	-5%
Cn1c(SCc2cccc([N+](=O)[O-])c2)nc2ccccc2c1=O	?	20µM*	?	·
Cc1ccc(-c2nc(N/N=C/c3ccncc3)c3ccccc3n2)cc1	-7%	1µM*	-8%	17%
COc1nc(Cl)cn(-c2ccc(C)cc2)c1=O	i	-4%	-4%	0%
CN(C)c1ccc(NC(=O)C2(c3cccs3)CCOCC2)cc1	-12%[7.34 µM]	19%	-10%[7.34 µM]	·
CCN(CC)C(=O)[C@H]1C[C@H](CC(=O)NCC23CC4CC(CC(C4)C2)C3)C(=O)N2CCc3c([nH]c4ccc(Cl)cc34)[C@]12C	?	-8%	10µM*	·
OC1(c2ccc3c(c2)CN(Cc2ccccn2)CCO3)CCN(c2ccccc2F)CC1	i	-8%	-7%	·
SMILES	VACV mCherry inh	FMDV antiviral	VACV Venus inh	Giardia FBPA inh
COc1ccc(C2=NN(C(=O)COC(=O)c3ccc(S(C)(=O)=O)c([N+](=O)[O-])c3)C(c3ccco3)C2)cc1 (stereo not drawn)	11µM*	25µM*	?	·
CCCC(=O)Nc1ccc(C2C(=O)c3ccccc3C2=O)cc1	i	10µM*	-4%	-7%
NS(=O)(=O)c1ccc(CCNc2ccn3nc(-c4cccc(C(F)(F)F)c4)cc3n2)cc1	8.9µM*	?	?	·
COc1ccc(NC(=O)CCS(=O)(=O)c2nc(-c3ccc4c(c3)OCO4)cc(C(F)(F)F)n2)cc1	i	-6%	-14%	·
Cc1cc(C)c2nccc(/C=C/c3ccc(N(C)C)cc3)c2c1	-22%	·	-10%	·
COCCCNC(=O)c1ccccc1Oc1ccccc1	·	-10%	-8%	-2%
CC(C)(C)C1CCc2nc(NC(=O)c3cccc(Cl)c3)sc2C1 (stereo not drawn)	0%	2µM*	-13%	·
Cc1cc(-n2c(C)cc(C(=O)CSc3ncnc4ccccc34)c2C)no1	·	13µM*	·	?
C(=Cc1cccnc1)c1ccncc1	i	17%	-3%	·
O=C1C(Nc2ccccc2)=C/C(=N/S(=O)(=O)c2cccs2)c2ccccc21	8.9µM*	?	10µM*	?
O=c1[nH]c(=O)n([C@H]2C[C@@H](O)[C@@H](CO)O2)cc1F	3.5µM*	·	14µM*	·
CCOc1ccc(CCNC(=O)c2ccc(C)c(S(=O)(=O)N3CCOCC3)c2)cc1OCC	-4%	22µM*	-21%	·
COc1ccc2[nH]c(=O)c(CN(CC3CCCO3)C(=O)Nc3ccc(F)cc3)cc2c1 (stereo not drawn)	-19%	14µM*	-11%	0%
CC(C)c1c(C(=O)N2CCCCC2c2cccnc2)cnn1-c1nccc(-c2cccs2)n1 (stereo not drawn)	?	-18%	-20%	·
CCCCc1c(-c2cccc(F)c2)ncn1CCc1ccccc1OC	-4%	25µM*	?	·
COc1ccccc1-c1cc2nc(-c3ccccc3)cc(N3CCN(C(=O)c4ccco4)CC3)n2n1	?	4.5µM*	?	·
Cc1cc(S(=O)(=O)Nc2cc3c(cc2NCc2ccccc2)n(C)c(=O)n3C)ccc1F	-17%	18%	-5%	·
COc1ccc(N(Cc2ccccc2)C(=O)c2nc(S(C)(=O)=O)ncc2Cl)cc1	?	18µM*	?	·
Cc1cccc(-c2nc(CSCC(=O)N3CCN(c4ccccn4)CC3)c(C)o2)c1	·	16µM*	·	3%
CCn1cc(C(=O)NCc2ccccc2)c(=O)c2cc(F)c(N3CCN(C(=O)c4ccco4)CC3)cc21	·	20µM*	?	7%
CCc1ccc(-c2cc(C)no2)cc1S(=O)(=O)NCc1ccc(OC)cc1	-26%	22%	-24%	·
O=C(/C=C/c1ccccc1)Nc1nc(-c2ccncc2)cs1	-10%	13µM*	-19%	-2%
Cc1nc2ccc(C(=O)N3CCOc4ccc(CN5CCOCC5)cc4C3)cc2nc1C	-4%	1%	14%	·
N/C(=N\NS(=O)(=O)c1ccccc1)c1ccccn1	?	12%	-21%[7.34 µM]	·
Cc1cc(C)n(CCNC(=O)c2cc(COc3ccc4ncccc4c3)on2)n1	·	13µM*	·	-3%
SMILES	VACV mCherry inh	FMDV antiviral	VACV Venus inh	Giardia FBPA inh
CCCCS(=O)(=O)c1oc(-c2cccs2)nc1S(=O)(=O)c1ccc(F)cc1	-15%[7.34 µM]	32µM*	-11%[7.34 µM]	·
CC(C)C[C@H]1CNC(=S)N1CC1CCCN1C[C@H](CC(C)C)N1C[C@H](Cc2ccc(O)cc2)N(CC2CCCCCC2)C1=S (stereo partly drawn)	?	?	28µM*	·
CC(C)(C)c1cc(C=C(C#N)C#N)cc(C(C)(C)C)c1O	1µM*!	4µM*!	?	5%
Cc1cc(-c2ccnc(-n3ncc(C(=O)NCCc4cccnc4)c3C)n2)c(C)s1	-13%	-3%	-27%	·
Cc1nn(Cc2ccc(Cl)cc2Cl)c(C)c1NC(=O)c1nn(C)cc1Cl	·	0%	·	7%
N=C1CCC(=N)c2c1c(O)c1ccccc1c2O	4%	-16%	78%	6.3µM*
CCCn1c(=O)c2ccccc2n2c(=S)[nH]nc12	-4%	-14%	-4%	?
CC(C)n1nnc2cc(C(=O)O)ccc21	·	-10%	·	-9%
N#C/C(=C/c1cccs1)c1ccccn1	·	65%	·	0%
COc1cccc(C(Nc2ccccc2)c2ccc3ccc(C)nc3c2O)c1 (stereo not drawn)	7.1µM*	-8%	?	·
O=C(NCCN1CCOCC1)c1cnn(-c2nccc(-c3ccccc3F)n2)c1C1CC1	-1%	40%	?	·
